Hits are enriched below; roughly 2.3% of the tested compounds scored in any of these assays.
Jurkat NFkB inh – inhibitors of the PMA/ionomycin-induced NF-kB reporter in Jurkat cells; inhibition, % at 4 µM; PMA/ionomycin-induced NF-kB luciferase reporter, luminescence; AID 435003; actives 0.53% (n = 330,000); in the data active = inhibition above about 50%
LMP1 NFkB inh – Epstein-Barr LMP1 NF-kappaB reporter inhibition; LMP1-induced NF-kappaB luciferase reporter cells, luminescence; inhibition, % at 12.5 µM; actives 0.69% (n = 350,000); in the data active = inhibition above about 41%;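 note: 0% = neutral control wells and 100% = reference inhibitor control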
Gli-Sufu antag – Gli-Sufu pathway antagonism. Sufu-KO-LIGHT fibroblasts, Gli luciferase reporter luminescence. inhibition, % at 5 µM. actives 0.74% (n = 340,000);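 active = inhibition above about 55%, limit read from the data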;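 note: 0% = DMSO-treated cells and 100% = wells with medium but no cells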
MITF TRPM1 inh – inhibitors of MITF-driven TRPM1 promoter in melanoma cells | SK-MEL-5 TRPM1 promoter luciferase, 24 h | inhibition, % at 12.5 µM | actives 0.83% (n = 330,000) | AID 488899;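 active = mean inhibition across replicates of 60% or more, whatever share of single replicates reaches that level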
697 NFkB inh – inhibitors of the PMA/ionomycin-induced NF-kB reporter in 697 B cells | inhibition, % at 4 µM | AID 435022 | 697 B-cell NF-kB luciferase reporter, 16 h | actives 0.33% (n = 330,000); in the data active = inhibition above about 35%
Shn3 3UTR inh – Schnurri-3 reporter inhibition in Clone20 osteoblasts; Clone20 osteoblast Shn3 3'UTR firefly luciferase, 24 h; inhibition, % at 12.5 µM; actives 0.52% (n = 360,000); AID 588674;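 active = mean inhibition of at least 75% with every replicate also reaching 75%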;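 note: 0% = median of neutral control wells and 100% = pilot-screen positive control compound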
Jurkat NFkB conf – lowers PMA/ionomycin-induced NF-kB signal in Jurkat cells. Jurkat NF-kB luciferase, 16 h. actives 27% (n = 2,700). inhibition, % at 4 µM. shares compounds with Jurkat NFkB inh;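 active = inhibition reaching about 45% at 4 µM in either replicate, limit read from the data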;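 note: plate controls were PMA/ionomycin stimulated DMSO wells for no effect and unstimulated DMSO wells for full effect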
697 NFkB conf – lowers PMA/ionomycin-induced NF-kB signal in 697 B cells; 697 B-cell NF-kB luciferase, 16 h; actives 35% (n = 2,000); inhibition, % at 4 µM; shares compounds with 697 NFkB inh; in the data active = inhibition mostly above about 28%, no sharp cut-off; inactive = mostly below about 22%
* marks the source's active call; other numbers are inactive results; i = inactive; . = not tested or not shown.

SMILES	Jurkat NFkB inh	LMP1 NFkB inh	Gli-Sufu antag	MITF TRPM1 inh	697 NFkB inh	Shn3 3UTR inh	Jurkat NFkB conf	697 NFkB conf
Clc1ccc(/C=C/c2nc3ccccc3[nH]2)cc1	-194.8	19.0	-170.9	18.7	-366.1	0.2	-110.7	-332.6
COc1ccc(C(C#N)c2cnccn2)cc1OC (stereo not drawn)	-3.6	2.7	-0.3	-3.6	-18.3	4.1	.	.
COc1ccc2[nH]c3c(N4CCN(Cc5ccc6c(c5)OCO6)CC4)ncnc3c2c1	20.4	20.1	-2.9	5.3	7.8	60.0	.	.
O=C(/C=C/c1ccc(Br)cc1)NCCCn1ccnc1	-10.5	-22.9	8.8	0.3	2.8	6.9	.	.
O=C1CNC(=O)/C(=C/c2cccs2)N1	4.7	-0.6	1.2	-33.1	3.7	-35.6	.	.
CN1/C(=C\C=[N+](C)c2ccccc2)C(C)(C)c2ccccc21	74.3*	-16.1	84.6*	30.5	83.4*	13.4	65.7*	56.7*
CC(C)(C)c1ccc2c(c1)C(=O)c1ccccc1C2=O	-206.4	-40.5	-104.5	11.4	-358.1	15.4	-125.5	-287.5
N#Cc1c(/N=C/c2cccs2)sc2c1CCCCC2	-134.6	-15.5	-26.5	-44.6	-426.0	-47.8	.	-209.3
Fc1ccccc1N=C1NN=C(c2ccccc2)CS1	-196.9	-49.2	-62.6	-41.5	-196.3	81.8	-112.0	.
COC(=O)c1c(NC(=O)c2ccco2)sc(C(=O)N2CCCC2)c1C	-12.2	2.5	3.0	-2.8	7.3	-13.2	.	.
CC(C(=O)Nc1ccc(S(=O)(=O)Nc2ncccn2)cc1)N1C(=O)c2ccccc2S1(=O)=O (stereo not drawn)	10.3	0.3	-1.6	-9.9	6.9	-50.6	.	.
CC(=O)Nc1ccc(/C=C/c2nc3ccccc3o2)cc1	-150.4	-29.3	-93.7	-67.4	-145.1	-51.1	-100.0	.
O=C(CSc1cn[nH]n1)Nc1ccccc1C(F)(F)F	2.3	3.0	-16.6	6.1	9.8	-14.7	.	.
CCCc1c(C)nc2c(OC)cccc2c1SCC(=O)O	-5.1	-3.8	-4.4	2.1	16.9	-9.0	.	.
Oc1c(N=Nc2ccccc2)sc2ccccc12	-175.7	-19.0	30.3	-19.5	-267.8	-113.9	-128.2	-285.9
COc1cc2c(c(OC)c1OC)-c1c(cc(OC)c(OC)c1OC)C[C@](C)(O)[C@@H](C)C2	21.5	-2.2	28.0	6.8	17.0	9.7	.	.
O=[N+]([O-])c1ccc(N2CCN(Cc3ccccc3)CC2)c(S(=O)(=O)N2CCOCC2)c1	-1.2	1.0	0.3	-6.0	12.4	1.9	.	.
CCOC(=O)c1cccc(NC(=O)CCn2c(=O)oc3ccccc32)c1	1.3	-1.7	-1.0	-7.6	13.5	8.7	.	.
COc1ccc(NC(=O)c2ccc3ccccc3c2)cc1	-179.5	-42.1	-92.6	-43.0	-60.8	-37.5	-148.9	.
COc1cccc(/C=N/NC(=O)c2ccc3nc[nH]c3c2)c1O	-2.1	14.0	-2.0	5.3	29.9	16.2	.	.
COc1ccc(C(=O)Nc2ccc3ccccc3c2)c(OC)c1	-181.1	-72.0	-83.7	-13.0	-280.1	-10.1	-123.2	-383.4
COC(=O)c1c(-c2ccccc2)csc1NC(=O)c1c(-c2ccccc2)noc1C	-43.7	9.1	5.7	13.6	i	75.1	.	i
O=C(O)CSCC(=O)Nc1ccc(C2CCCCC2)cc1	63.2*	57.9*	38.4	74.0*	90.2*	53.7	77.6*	83.2*
CC(Oc1ccccc1F)C(=O)NNC(=O)c1ccc(-n2cncn2)c([N+](=O)[O-])c1 (stereo not drawn)	.	-1.6	-1.2	6.0	.	4.7	.	.
Cc1c(C(=O)Nc2cccc([N+](=O)[O-])c2)csc1-c1ccccc1	-419.3	-58.8	-192.5	-51.4	i	1.8	-193.4	i
SMILES	Jurkat NFkB inh	LMP1 NFkB inh	Gli-Sufu antag	MITF TRPM1 inh	697 NFkB inh	Shn3 3UTR inh	Jurkat NFkB conf	697 NFkB conf
CCOC(=O)c1c(-c2ccc(C)cc2)csc1NC(=S)NC(=O)c1ccccc1	3.0	-5.1	4.3	29.5	-486.0	-0.8	.	0.1
O=C(Nc1nc2c(s1)CCCC2)c1cccs1	-134.3	5.2	-84.4	-39.3	-251.9	-18.6	.	-264.1
CCOC(=O)N1CCN(C(=O)C2CCCN(S(=O)(=O)c3ccc(F)cc3)C2)CC1 (stereo not drawn)	-12.6	-3.3	7.3	-13.0	34.9	-9.2	.	.
CC(C)(C)NC(=O)C(OC(=O)c1ccco1)c1ccccc1F (stereo not drawn)	-7.3	-1.0	-4.4	-2.0	-7.3	4.6	.	.
O=C(CSc1nc2ccccc2n1-c1ccccc1)Nc1ncc(Cl)cc1Cl	-55.8	-23.4	2.9	-5.2	i	13.0	.	i
O=C(CNS(=O)(=O)c1cccc(Cl)c1)Nc1ccc(-c2nc3ccccc3s2)cc1	-127.3	4.6	-80.7	-48.8	-318.6	-15.5	.	-229.2
CC1Cc2cc(-c3csc(NC(=O)Cc4cccs4)n3)ccc2N1S(C)(=O)=O (stereo not drawn)	57.1*	-3.7	-10.1	19.6	56.0*	14.7	76.2*	23.8
Cc1ccc(C(=O)O/N=C(\N)c2ccccc2)c(Cl)c1	-49.7	34.9	3.0	51.0	-342.7	32.2	.	-354.4
Cc1cc(N2CCCCC2)n2ncc(-c3ccc(Cl)cc3)c2n1	-188.8	-60.7	-11.4	-55.5	-309.1	-50.7	-79.9	-214.4
O=C(COC(=O)c1ccc[nH]c1=O)Nc1ccc(N2CCCCC2)cc1	51.0*	46.0*	53.6	77.6*	78.7*	78.6	69.7*	79.8*
COc1ccc(C2C(O)C(c3c[nH]c4ccccc34)=NN2C(=O)CCl)cc1 (stereo not drawn)	100.4*	-18.7	85.8*	98.4*	97.4*	95.8*	-2.0	-153.4
Cc1cc(-c2cc(C(=O)NCc3ccccc3)on2)nc(S(C)(=O)=O)n1	52.0*	-8.0	18.1	27.0	51.4*	-17.6	33.5	41.7*
Cc1ccc(N/C=C/C(=O)c2ccccc2)cc1Br	-158.4	-69.4	-85.2	-33.9	-281.7	-62.2	-71.8	-183.2
Cn1cccc1C(=O)C(=O)Nc1cccc(Cl)c1Cl	-150.8	-50.9	-63.8	-52.8	-184.9	-89.3	-64.2	.
Cc1ccc(NC(=O)c2cnn(-c3ccccc3)c2C)cc1	-153.4	2.2	-100.2	-3.5	-263.9	-25.8	-105.0	-307.4
O=C(Nc1ccc(O)cc1)c1c(O)c2c([nH]c1=O)CCCC2	-95.4	-52.0	-58.3	-80.7	-469.0	-85.5	.	-260.6
CC1CN/C(=C\C(=O)c2ccc(Cl)cc2)C(=O)N1 (stereo not drawn)	-150.6	33.4	-112.7	-1.1	-252.3	4.0	-97.5	-174.1
CCOC(=O)c1ccc(NC(=O)Nc2ccc(Cl)cn2)cc1	-0.6	-1.5	-13.5	-8.2	4.1	5.5	.	.
